From PubChem
AMA1 RON2 block: qHTS for Inhibitors of AMA1-RON; Towards Development of Antimalarial Drug Lead: Primary Screen | Potency, µM (top dose mostly 58.2 µM), inactives show top-dose activity change, negative = inhibition, most hits filed as inhibitors | AID 720542, 2013 | 360,000 compounds, 0.2% hits | AlphaScreen AMA1-biotinylated RON2 peptide binding;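 also: 0% = vehicle wells and -100% = peptide control; nearly all actives have a fitted effect of over 45% in size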
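AMA1 (3D7) with his tag at 25 nM final met compounds first, then biotinylated RON2 peptide at 25 nM; detection used donor plus acceptor beads, 10 µg/mL apiece, read by AlphaScreen after 30 min at room temperature.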
NS1 inh: qHTS Assay for Inhibitors of Influenza NS1 Protein Function; Potency, µM (series often up to 46.1 µM), for inactives: top-dose activity, positive = more growth; 270,000 compounds, 0.4% hits; AID 2326, 2010; calls by dose curve; also: actives are rising curves; nearly all actives have a fitted effect of over 50% in size
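OD600 was taken as the measure of yeast growth restored by compound in an NS1-expressing S. cerevisiae strain. Cells had been washed out of glucose medium and diluted 1:100 into galactose -URA medium, pH 6.0.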
AmpC no deterg: qHTS Inhibitors of AmpC Beta-Lactamase (assay without detergent) | AmpC nitrocefin hydrolysis, absorbance 480 nm, 0.0001% Triton | Potency, µM (highest dose often 57.1 µM), for inactives: at the highest dose activity change, negative = inhibition, hits mostly inhibitors | 330,000 compounds, 0.52% hits;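 also: plate controls were no compound for no effect and no enzyme for full effect; nearly all actives have a fitted effect of over 20% in size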
Target sequence (P00811 whole entry, looked up): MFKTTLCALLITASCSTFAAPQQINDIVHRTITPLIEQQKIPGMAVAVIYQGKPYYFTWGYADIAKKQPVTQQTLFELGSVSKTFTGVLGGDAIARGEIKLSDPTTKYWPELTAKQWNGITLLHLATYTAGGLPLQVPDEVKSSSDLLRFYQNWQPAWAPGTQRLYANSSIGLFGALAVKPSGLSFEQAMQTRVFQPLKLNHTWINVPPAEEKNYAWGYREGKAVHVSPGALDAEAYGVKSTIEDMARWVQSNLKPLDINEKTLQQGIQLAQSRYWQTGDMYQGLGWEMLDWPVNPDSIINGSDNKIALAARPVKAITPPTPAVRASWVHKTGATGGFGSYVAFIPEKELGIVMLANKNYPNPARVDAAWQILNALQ
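AmpC (5.3 nM in the dispensed reagent) in 20 mM phosphate pH 7.0 with 0.01% (detergent screen) or 0.0001% Triton X-100 was preincubated with compounds for 15 min at room temperature. Nitrocefin was then added from an 800 uM solution, and hydrolysis was followed at 480 nm.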
AmpC detergent: qHTS Inhibitors of AmpC Beta-Lactamase (assay with detergent) | AmpC hydrolysis of nitrocefin, absorbance 480 nm, 0.01% Triton | Potency, µM (highest dose often 114 µM), for inactives: at the top dose activity change, negative = inhibition, hits mostly inhibitors | 370,000 compounds, 0.041% hits;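 also: 0% = no-compound wells and -100% = no-enzyme wells; nearly all actives have a fitted effect of over 25% in size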
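AmpC (5.3 nM in the dispensed reagent) in 20 mM phosphate pH 7.0 with 0.01% (detergent screen) or 0.0001% Triton X-100 was preincubated with compounds for 15 min at room temperature. Nitrocefin was then added from an 800 uM solution, and hydrolysis was followed at 480 nm.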
* = called active by the depositor; ? = inconclusive; . = not tested or not shown; [ ] = remark or other dose. Compounds with a hit are over-represented: about 0.86% of the library has one in this group of screens. Unless noted, calls follow the shape of the dose curve; as a rule, active = well fitted curve in the direction sought with a large enough effect; inconclusive = small, poorly fitted or top-dose-only effect, or another doubt; inactive = no such curve, though single readings can be large; an effect the other way counts as inactive or inconclusive. Potency is read from the fitted curve at half-maximal effect.

SMILES	AMA1 RON2 block	NS1 inh	AmpC no deterg	AmpC detergent
O=C(NN=Cc1ccccc1OC(F)F)c1ccc(NS(=O)(=O)c2cccs2)cc1	70.0%	.	15.8µM*	.
CCOc1ccc(NC(=S)N(C)C)cc1	5.9%	-1.7%	-7.7%	-6.5%
S=C(NN=C(c1ccccc1)c1ccccn1)N(Cc1ccccn1)Cc1ccccn1	11.2µM*	.	.	.
COCCOCC(O)CN1CCN(c2ccc(C)cc2)CC1 (stereo not given)	14.1µM*	2.2%	-0.8%	4.7%
COc1ccc(Cl)cc1C(=O)NCC(c1ccco1)N1CCCC1 (stereo not given)	-9.9%	0.1%	0.159µM*	2.9%
Cc1cccc(OCC(=O)Nc2ccccc2OCc2cc(=O)n3cc(C)ccc3n2)c1	.	.	.	12.5%
CC(=O)Nc1ccc(S(=O)(=O)N2CCN(CCC#N)CC2)cc1	3.4%	-7.1%	44.7µM*	?
Cc1ccccc1/C=C1\SC(=S)N(/N=C/c2cc([N+](=O)[O-])ccc2O)C1=O	11.6%	.	28.2µM*	1.0%
CC1=C(CC(=O)c2ccc(Cl)cc2)C(=O)c2ccccc2C1=O	11.9µM*	28.9%	-47.7%	-5.3%
O=C(Nc1ccc(-n2nncc2-c2ccco2)cc1)c1cccc(F)c1	-7.0%	-30.5%	-28.4%	0.9%
CC(=O)Oc1ccc(C23c4ccccc4C2(OC(C)=O)c2cc(OC(C)=O)ccc23)cc1 (stereo not given)	25.3%	.	.	.
COc1ccccc1NC(=O)C1CCCN(S(=O)(=O)c2c(C)noc2C)C1 (stereo not given)	1.4%	-8.5%	25.6%	-11.5%
COc1cccc(CNC(=O)c2cc3c(c(-c4cccc(-c5cccc(C#N)c5)c4)n2)[C@H](CCO)N(S(=O)C(C)(C)C)C3)c1 (stereo not given in full)	-0.8%	.	.	.
O=C(CN(Cc1ccccc1)S(=O)(=O)c1ccc2c(c1)OCCO2)Nc1ccc2c(c1)OCCO2	15.9%	22.3%	-23.5%	4.0%
O=C(Nc1ccc(F)cc1F)c1noc2c1CCc1ccccc1-2	.	.	.	16.6%
C=CCn1c(=NC(=O)C2CCCCC2)sc2cc(NC(C)=O)ccc21	-4.6%	-0.6%	3.98µM*	?
Cc1ccc(CN2CCN(/N=C/c3ccc(C(=O)O)cc3)CC2)cc1	-1.3%	18.9%	0.6%	?
COc1ccc(OC)c(NC(=O)CSc2ccc3nnc(-c4cccnc4)n3n2)c1	?	.	-5.4%	1.2%
Cc1ccc(C(=O)CNc2ccc(C)c(Cl)c2)cc1	-4.6%	-26.1%	-19.6%	-18.8%
O=C1/C(=C\c2ccc(O)c(O)c2)SC(=S)N1Cc1ccccc1	?	-61.4%	11.2µM*	-4.9%
COc1ccc(N2CCN(C(=O)Cc3ccc(C)cc3)CC2)cc1	-12.0%	-36.0%	11.8%	-10.3%
CNc1cccc(-c2c(OC)cccc2OC)n1	0.5%	.	.	.
O=C(CSc1cn(CCNC(=O)c2cccs2)c2ccccc12)NC1CCCC1	13.9%	-4.2%	28.2µM*	?
CCCCc1ccc(NC(=O)C(C)CC)cc1 (stereo not given)	-2.5%	0.5%	-4.0%	-2.3%
Cc1ccc2oc3c(c(=O)c2c1)C(c1cccc(O)c1)N(c1ccccn1)C3=O (stereo not given)	-8.1%	-120.6%	3.55µM*	-5.1%
SMILES	AMA1 RON2 block	NS1 inh	AmpC no deterg	AmpC detergent
O=C(CCc1ccccc1)c1c(O)cc(O)cc1O	-1.2%	1.5%	17.8µM*	3.9%
Nc1nc(SCc2ccc(Cl)cc2Cl)nc2nc3c(cc12)CCCC3	-10.2%	6.9%	15.8µM*	-3.8%
Cc1cc(NC(=O)CSc2nnc(COc3ccccc3)o2)no1	11.2µM*	3.1%	-34.5%	-13.8%
COc1ccccc1-c1cn[nH]c1-c1ccc(OCc2ccc([N+](=O)[O-])cc2)cc1O	56.9%	7.9%	-19.9%	?
CC(C)C[C@@H]1NC(=O)[C@H](Cc2ccc(O)cc2)NC(=O)[C@H](CCC(N)=O)NC(=O)c2cc([N+](=O)[O-])cc(I)c2NCC[C@@H](C(N)=O)NC1=O	.	-25.0%	17.5%	?
COc1ccc2c(c1)CC1(CN2C)C(=O)NC(=O)N(c2ccc(C)cc2)C1=O (stereo not given)	-2.6%	3.4%	-30.8%	?
Cc1ccc(-n2cccc2/C=C2/NC(=O)N(CC(=O)Nc3cccc(C)c3)C2=O)cc1	2.0%	?	31.6µM*	?
COc1cc(NC(=O)C2(C)CCCN(C(C)C)C2)cc(OC)c1OC (stereo not given)	12.0%	.	.	.
N#Cc1ccc(NN=Nc2ccccc2C#N)cc1	-1.0%	.	.	.
O=C(CCCn1c(=S)[nH]c2ccc(Br)cc2c1=O)NCC1CCCO1 (stereo not given)	76.5%	1.78µM*	-11.4%	-1.3%
O=C(O)c1cccc(-n2cccc2/C=C2/NC(=O)N(c3ccc(Cl)cc3)C2=O)c1	?	.	12.6µM*	-6.4%
COc1ccc(C(CNC(=O)C(C)Oc2ccc(Br)cc2)N2CCCCC2)cc1 (stereo not given)	-8.2%	.	82.3%	?
N#Cc1c(NC(=O)CSc2nnc(-c3ccco3)n2-c2ccccc2)sc2c1CCC2	-2.7%	4.7%	-44.7%	-6.8%
COc1ccc(-c2nc(CS(=O)(=O)CC(=O)Nc3ccc(Cl)cc3)c(C)o2)cc1	-2.1%	-31.1%	3.98µM*	-3.4%
CCN(CC)c1ccc(/C=N\N2CCN(Cc3ccc(C)cc3)CC2)cc1	8.91µM*	4.7%	24.1%	-9.8%
COc1ccc2nc(NC(=O)c3ccc(NS(=O)(=O)c4cccs4)cc3)sc2c1	-19.1%	13.0%	2.51µM*	?
CC(C)CCNC(=O)Cc1ccc(Nc2nc(=S)[nH]c3ccccc23)cc1	79.6%	-9.7%	15.8µM*	3.1%
CCOc1ccc(NC(=O)c2ccc(NC(=O)N3CCSc4ncccc43)cc2)cc1	.	.	.	12.5%
O=C(Nc1nnc(Cc2c[nH]c3ccccc23)s1)c1ccc(Cl)cc1Cl	-11.0%[2.32 µM]	23.9%	-27.7%	?
N#Cc1ccc2c(c1)C[C@]1(c3ccsc3)Oc3c(c(=O)oc4ccccc34)C2O1	.	18.7%	5.01µM*	-2.9%[22.9 µM]
CCCCNC(=O)C1C2C=CC3(CN(Cc4ccccc4Cl)C(=O)C13)O2 (stereo not given)	-6.1%	3.6%	3.3%	-5.4%
COc1cc(CNC(=O)c2cc(-c3cc(OC)ccc3Cl)n[nH]2)cc(OC)c1	-1.9%	.	.	.
COc1cc(CNc2ccc(O)cc2)cc(Br)c1OCc1ccccc1F	21.8%	-22.6%	-23.9%	-4.4%
O=C(CS(=O)(=O)c1c[nH]c2ccccc12)Nc1ccc(F)cc1	-9.9%	2.7%	-32.8%	1.6%
O=C(NCCCn1ccnc1)Nc1cccc(Cl)c1	25.1µM*	1.0%	-6.2%	0.3%
NC(=O)[C@H](Cc1cc2ccccc2s1)NC(=O)[C@@H]1CC2(CC(c3cccc(NC(=O)[C@@H]4CCC(=O)N4)c3)=NO2)CN1C(=O)c1ccccc1 (stereo not given in full)	15.8%	-1.0%	163.9%	0.9%
CCCCN(C)C(=O)CS(=O)(=O)Cc1nc(-c2cccc(OC)c2)oc1C	2.0%	-6.2%	11.2µM*	?
